# Test results reported in paper PMC7862700, “An all-to-all approach to the identification of sequence-specific readers for epigenetic DNA modifications on cytosine”.
# Tests used:
# Assay in all cases: DAPPL (digital affinity profiling via proximity ligation, sequencing); 10 mM Tris-HCl pH 7.5, 50 mM NaCl, 1 mM DTT, 4% glycerol, room temperature, 30 min; GST-TFs on glutathione beads, 16-mer random dsDNA library, 0.1% formaldehyde crosslink after washing; high values mean tight binding
# FLI1 = molecular target: T1, FLI1 (Homo sapiens, UniProt Q01543 1-452); conditions: protein: recombinant; tags: N-terminal GST; dsDNA, one strand shown
# T1 sequence: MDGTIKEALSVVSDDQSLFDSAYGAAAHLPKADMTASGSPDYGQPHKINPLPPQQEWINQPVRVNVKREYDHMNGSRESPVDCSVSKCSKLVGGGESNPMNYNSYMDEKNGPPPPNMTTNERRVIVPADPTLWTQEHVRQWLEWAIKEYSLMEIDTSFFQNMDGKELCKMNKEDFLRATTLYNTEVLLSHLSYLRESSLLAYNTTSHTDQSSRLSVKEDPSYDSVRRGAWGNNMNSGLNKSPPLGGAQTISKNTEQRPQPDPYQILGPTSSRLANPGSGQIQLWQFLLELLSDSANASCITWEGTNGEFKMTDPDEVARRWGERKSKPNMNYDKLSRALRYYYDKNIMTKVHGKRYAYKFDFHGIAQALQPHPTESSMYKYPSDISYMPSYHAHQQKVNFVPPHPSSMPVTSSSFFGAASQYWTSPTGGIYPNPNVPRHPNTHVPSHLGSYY
# Method in brief: (§1)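 Human transcription factors carrying a GST fusion were produced in yeast, bound to glutathione beads, tagged with DNA barcodes and pooled together with a tag-only sample. Each pool was held with 200 nmole of a random double-stranded 16-mer DNA library in Tris/NaCl/DTT/glycerol buffer for 30 min at room temperature, then washed, crosslinked in 0.1% formaldehyde, proximity-ligated with BsaI/T4 ligase (1 h, 37 °C), PCR-amplified and sequenced on an Illumina NextSeq500. Binding signal is the read frequency of each hexamer for a given factor divided by its frequency in the tag-only sample.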
# ELK1 = molecular target: T2, ELK1 (Homo sapiens, UniProt P19419 1-428); conditions: protein: recombinant; tags: N-terminal GST; dsDNA, one strand shown
# T2 sequence: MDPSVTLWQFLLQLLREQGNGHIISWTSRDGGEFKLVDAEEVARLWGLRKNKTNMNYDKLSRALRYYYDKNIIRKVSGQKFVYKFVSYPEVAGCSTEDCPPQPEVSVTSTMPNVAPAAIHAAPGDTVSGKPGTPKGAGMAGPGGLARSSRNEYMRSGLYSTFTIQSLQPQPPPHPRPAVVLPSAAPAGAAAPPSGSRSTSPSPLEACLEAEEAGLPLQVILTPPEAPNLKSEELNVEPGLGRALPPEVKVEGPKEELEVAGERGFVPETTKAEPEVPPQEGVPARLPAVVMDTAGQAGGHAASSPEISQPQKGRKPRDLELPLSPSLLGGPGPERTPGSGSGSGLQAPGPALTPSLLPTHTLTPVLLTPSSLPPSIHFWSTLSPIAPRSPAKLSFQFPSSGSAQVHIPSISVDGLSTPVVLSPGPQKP
# Method in brief: as §1
# GABPA = molecular target: T3, GABPA (Homo sapiens, UniProt Q06546 1-454); conditions: protein: recombinant; tags: N-terminal GST; dsDNA, one strand shown
# T3 sequence: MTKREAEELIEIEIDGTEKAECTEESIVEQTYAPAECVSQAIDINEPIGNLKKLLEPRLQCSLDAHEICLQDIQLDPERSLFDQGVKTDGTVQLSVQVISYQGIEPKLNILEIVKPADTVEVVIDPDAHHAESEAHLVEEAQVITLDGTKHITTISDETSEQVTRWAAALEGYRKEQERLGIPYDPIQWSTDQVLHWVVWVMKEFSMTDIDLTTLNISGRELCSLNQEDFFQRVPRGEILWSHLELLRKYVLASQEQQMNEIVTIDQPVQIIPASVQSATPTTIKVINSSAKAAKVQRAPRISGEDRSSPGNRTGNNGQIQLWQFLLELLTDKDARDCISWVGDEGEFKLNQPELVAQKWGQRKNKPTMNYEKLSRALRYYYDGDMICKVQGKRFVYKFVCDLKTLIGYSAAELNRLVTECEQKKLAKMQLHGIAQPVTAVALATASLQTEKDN
# Method in brief: as §1
# ERG = molecular target: T4, ERG (Homo sapiens, UniProt P11308 1-479); conditions: protein: recombinant; tags: N-terminal GST; dsDNA, one strand shown
# T4 sequence: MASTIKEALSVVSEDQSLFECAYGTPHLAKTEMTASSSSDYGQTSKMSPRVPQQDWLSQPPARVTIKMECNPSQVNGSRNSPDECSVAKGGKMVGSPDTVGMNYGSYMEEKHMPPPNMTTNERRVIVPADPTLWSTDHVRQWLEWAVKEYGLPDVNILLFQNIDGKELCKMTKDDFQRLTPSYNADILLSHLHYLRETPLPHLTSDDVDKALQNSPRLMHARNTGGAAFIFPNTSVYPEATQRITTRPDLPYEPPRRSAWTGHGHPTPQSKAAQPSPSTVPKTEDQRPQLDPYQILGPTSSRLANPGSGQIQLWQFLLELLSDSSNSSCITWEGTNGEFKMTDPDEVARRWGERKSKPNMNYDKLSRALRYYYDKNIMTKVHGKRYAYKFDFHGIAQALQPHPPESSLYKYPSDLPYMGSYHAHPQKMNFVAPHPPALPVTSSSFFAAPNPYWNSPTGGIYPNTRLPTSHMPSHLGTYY
# Method in brief: as §1
# ELF1 = ELF1 (Homo sapiens, UniProt P32519 1-619); conditions: protein: recombinant; tags: N-terminal GST; dsDNA, one strand shown
# Method in brief: as §1
# EHF = molecular target: T5, EHF (Homo sapiens, UniProt Q9NZC4 1-300); conditions: protein: recombinant; tags: N-terminal GST; dsDNA, one strand shown
# T5 sequence: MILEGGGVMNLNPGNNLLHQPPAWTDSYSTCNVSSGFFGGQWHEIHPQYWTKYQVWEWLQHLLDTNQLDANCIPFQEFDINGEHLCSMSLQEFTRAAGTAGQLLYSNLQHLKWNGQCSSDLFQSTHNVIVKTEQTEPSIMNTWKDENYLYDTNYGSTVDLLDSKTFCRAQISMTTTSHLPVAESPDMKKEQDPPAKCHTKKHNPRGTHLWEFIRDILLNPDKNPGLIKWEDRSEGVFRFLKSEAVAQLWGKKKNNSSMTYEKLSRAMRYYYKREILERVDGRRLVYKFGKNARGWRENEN
# Method in brief: as §1
# SPI1 = SPI1 (Homo sapiens, UniProt P17947 1-270); conditions: protein: recombinant; tags: N-terminal GST; dsDNA, one strand shown
# Method in brief: as §1
# SPIB = SPIB (Homo sapiens, UniProt Q01892 1-262); conditions: protein: recombinant; tags: N-terminal GST; dsDNA, one strand shown
# Method in brief: as §1
# ELK3 = molecular target: T6, ELK3 (Homo sapiens, UniProt P41970 1-407); conditions: protein: recombinant; tags: N-terminal GST; dsDNA, one strand shown
# T6 sequence: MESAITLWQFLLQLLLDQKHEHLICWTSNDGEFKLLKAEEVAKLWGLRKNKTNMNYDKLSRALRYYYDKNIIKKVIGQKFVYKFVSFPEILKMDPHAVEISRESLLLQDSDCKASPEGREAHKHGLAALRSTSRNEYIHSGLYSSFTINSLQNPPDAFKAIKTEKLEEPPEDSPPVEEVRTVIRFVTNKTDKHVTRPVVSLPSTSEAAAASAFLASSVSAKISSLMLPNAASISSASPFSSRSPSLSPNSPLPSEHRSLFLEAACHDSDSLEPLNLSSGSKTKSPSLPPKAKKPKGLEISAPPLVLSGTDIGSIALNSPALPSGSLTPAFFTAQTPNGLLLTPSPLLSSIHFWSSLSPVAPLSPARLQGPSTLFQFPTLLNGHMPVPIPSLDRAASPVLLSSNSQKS
# Method in brief: as §1
# FEV = molecular target: T7, FEV (Homo sapiens, UniProt Q99581 1-238); conditions: protein: recombinant; tags: N-terminal GST; dsDNA, one strand shown
# T7 sequence: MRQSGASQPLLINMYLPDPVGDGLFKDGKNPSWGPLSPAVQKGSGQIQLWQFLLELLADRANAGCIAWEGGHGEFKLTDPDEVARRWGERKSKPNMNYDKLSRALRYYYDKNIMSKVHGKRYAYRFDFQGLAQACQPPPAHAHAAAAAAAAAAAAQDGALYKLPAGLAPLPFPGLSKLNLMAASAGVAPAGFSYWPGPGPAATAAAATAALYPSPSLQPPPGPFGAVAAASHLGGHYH
# Method in brief: as §1
# ETV5 = ETV5 (Homo sapiens, UniProt P41161 1-510); conditions: protein: recombinant; tags: N-terminal GST; dsDNA, one strand shown
# Method in brief: as §1
# HSF1 = HSF1 (Homo sapiens, UniProt Q00613 1-529); conditions: protein: recombinant; tags: N-terminal GST; chain copies: 3; dsDNA, one strand shown
# Method in brief: as §1
# SPIC = molecular target: T8, SPIC (Homo sapiens, UniProt Q8N5J4 1-248); conditions: protein: recombinant; tags: N-terminal GST; dsDNA, one strand shown
# T8 sequence: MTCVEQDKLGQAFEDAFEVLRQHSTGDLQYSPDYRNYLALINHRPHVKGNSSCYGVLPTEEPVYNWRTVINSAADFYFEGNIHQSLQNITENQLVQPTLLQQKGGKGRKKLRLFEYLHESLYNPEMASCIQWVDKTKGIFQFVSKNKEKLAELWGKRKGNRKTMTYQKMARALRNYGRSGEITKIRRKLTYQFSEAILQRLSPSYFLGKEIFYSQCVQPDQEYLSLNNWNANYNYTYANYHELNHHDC
# Method in brief: as §1
# ELF4 = ELF4 (Homo sapiens, UniProt Q99607 1-663); conditions: protein: recombinant; tags: N-terminal GST; dsDNA, one strand shown
# Method in brief: as §1
# ELK4 = molecular target: T9, ELK4 (Homo sapiens, UniProt P28324-2 1-405); conditions: protein: recombinant; tags: N-terminal GST; dsDNA, one strand shown
# T9 sequence: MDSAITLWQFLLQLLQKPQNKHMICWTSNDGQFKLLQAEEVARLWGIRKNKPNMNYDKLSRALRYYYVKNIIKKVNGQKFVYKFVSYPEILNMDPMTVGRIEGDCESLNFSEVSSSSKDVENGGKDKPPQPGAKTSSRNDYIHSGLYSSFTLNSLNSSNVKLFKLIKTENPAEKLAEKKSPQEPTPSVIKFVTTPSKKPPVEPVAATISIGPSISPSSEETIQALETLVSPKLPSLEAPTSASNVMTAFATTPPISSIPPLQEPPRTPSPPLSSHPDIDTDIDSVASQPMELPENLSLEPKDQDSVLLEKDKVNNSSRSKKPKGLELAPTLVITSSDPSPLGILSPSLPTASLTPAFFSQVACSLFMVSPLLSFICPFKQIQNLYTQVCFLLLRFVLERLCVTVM
# Method in brief: as §1
# ETV2 = molecular target: T10, ETV2 (Homo sapiens, UniProt O00321 1-342); conditions: protein: recombinant; tags: N-terminal GST; dsDNA, one strand shown
# T10 sequence: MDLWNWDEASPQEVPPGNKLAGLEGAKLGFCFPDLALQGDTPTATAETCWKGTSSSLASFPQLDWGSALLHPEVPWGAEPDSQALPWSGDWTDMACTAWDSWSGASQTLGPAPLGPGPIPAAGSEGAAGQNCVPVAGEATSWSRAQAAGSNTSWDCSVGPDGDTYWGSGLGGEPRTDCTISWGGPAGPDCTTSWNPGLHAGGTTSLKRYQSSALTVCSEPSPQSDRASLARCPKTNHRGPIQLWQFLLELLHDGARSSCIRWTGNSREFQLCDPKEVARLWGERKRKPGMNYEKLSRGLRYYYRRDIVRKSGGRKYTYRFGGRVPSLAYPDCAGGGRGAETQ
# Method in brief: as §1
# ELF3 = molecular target: T11, ELF3 (Homo sapiens, UniProt P78545 1-371); conditions: protein: recombinant; tags: N-terminal GST; dsDNA, one strand shown
# T11 sequence: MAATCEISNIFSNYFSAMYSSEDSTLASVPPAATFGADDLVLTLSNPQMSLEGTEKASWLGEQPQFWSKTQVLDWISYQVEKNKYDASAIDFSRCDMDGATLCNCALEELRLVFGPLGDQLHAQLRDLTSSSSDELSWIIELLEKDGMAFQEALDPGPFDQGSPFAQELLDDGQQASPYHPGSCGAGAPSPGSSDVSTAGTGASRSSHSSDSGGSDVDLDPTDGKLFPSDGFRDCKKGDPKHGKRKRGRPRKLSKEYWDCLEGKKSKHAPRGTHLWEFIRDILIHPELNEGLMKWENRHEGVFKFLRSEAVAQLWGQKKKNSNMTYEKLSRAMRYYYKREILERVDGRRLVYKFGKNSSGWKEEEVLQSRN
# Method in brief: as §1
# CRX = CRX (Homo sapiens, UniProt O43186 1-299); conditions: protein: recombinant; tags: N-terminal GST; dsDNA, one strand shown
# Method in brief: as §1
# ETV1 = ETV1 (Homo sapiens, UniProt P50549 1-477); conditions: protein: recombinant; tags: N-terminal GST; dsDNA, one strand shown
# Method in brief: as §1
# Chain of CRX (O43186 whole entry): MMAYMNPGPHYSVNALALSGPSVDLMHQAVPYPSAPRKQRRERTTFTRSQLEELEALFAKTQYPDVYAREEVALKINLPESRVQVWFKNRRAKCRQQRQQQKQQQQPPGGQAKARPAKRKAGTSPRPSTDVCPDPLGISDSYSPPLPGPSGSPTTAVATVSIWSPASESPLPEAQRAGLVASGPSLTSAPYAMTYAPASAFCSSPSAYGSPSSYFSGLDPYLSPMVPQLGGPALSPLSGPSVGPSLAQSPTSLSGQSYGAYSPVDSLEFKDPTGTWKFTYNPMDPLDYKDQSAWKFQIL
# Chain of ETV5 (P41161 whole entry): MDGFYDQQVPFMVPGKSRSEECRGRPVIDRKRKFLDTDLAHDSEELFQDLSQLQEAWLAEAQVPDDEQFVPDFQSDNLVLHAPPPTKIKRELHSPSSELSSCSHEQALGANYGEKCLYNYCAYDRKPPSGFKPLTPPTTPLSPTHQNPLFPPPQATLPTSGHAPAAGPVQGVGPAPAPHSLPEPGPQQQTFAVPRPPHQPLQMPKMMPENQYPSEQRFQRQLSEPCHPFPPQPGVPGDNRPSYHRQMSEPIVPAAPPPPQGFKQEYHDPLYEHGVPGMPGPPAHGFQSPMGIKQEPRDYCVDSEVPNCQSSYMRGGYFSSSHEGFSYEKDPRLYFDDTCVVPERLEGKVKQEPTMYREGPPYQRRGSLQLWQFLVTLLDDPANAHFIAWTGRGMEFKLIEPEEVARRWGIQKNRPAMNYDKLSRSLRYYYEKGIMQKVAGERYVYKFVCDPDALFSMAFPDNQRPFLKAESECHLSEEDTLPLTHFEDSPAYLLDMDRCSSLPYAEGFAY
# Chain of HSF1 (Q00613 whole entry): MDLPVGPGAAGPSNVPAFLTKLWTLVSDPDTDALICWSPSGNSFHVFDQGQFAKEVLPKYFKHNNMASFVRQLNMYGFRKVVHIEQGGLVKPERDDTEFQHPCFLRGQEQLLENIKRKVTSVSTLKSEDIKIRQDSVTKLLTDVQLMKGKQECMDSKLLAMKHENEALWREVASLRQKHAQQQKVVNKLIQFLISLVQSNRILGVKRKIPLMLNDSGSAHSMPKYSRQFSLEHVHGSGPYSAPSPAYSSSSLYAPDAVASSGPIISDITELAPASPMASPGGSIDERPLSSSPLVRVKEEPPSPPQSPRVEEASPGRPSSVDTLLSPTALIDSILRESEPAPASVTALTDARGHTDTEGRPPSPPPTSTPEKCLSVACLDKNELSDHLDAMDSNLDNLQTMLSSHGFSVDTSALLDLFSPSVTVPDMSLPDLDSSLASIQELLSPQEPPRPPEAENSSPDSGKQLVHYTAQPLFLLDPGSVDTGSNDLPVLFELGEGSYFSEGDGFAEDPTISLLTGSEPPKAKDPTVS
# Chain of SPIB (Q01892 whole entry): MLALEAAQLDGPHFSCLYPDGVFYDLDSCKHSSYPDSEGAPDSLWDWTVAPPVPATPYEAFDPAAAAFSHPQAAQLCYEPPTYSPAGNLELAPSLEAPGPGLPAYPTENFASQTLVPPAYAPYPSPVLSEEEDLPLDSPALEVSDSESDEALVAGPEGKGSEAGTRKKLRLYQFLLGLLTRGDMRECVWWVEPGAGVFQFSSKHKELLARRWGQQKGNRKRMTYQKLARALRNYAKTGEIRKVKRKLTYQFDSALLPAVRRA
# Chain of ELF4 (Q99607 whole entry): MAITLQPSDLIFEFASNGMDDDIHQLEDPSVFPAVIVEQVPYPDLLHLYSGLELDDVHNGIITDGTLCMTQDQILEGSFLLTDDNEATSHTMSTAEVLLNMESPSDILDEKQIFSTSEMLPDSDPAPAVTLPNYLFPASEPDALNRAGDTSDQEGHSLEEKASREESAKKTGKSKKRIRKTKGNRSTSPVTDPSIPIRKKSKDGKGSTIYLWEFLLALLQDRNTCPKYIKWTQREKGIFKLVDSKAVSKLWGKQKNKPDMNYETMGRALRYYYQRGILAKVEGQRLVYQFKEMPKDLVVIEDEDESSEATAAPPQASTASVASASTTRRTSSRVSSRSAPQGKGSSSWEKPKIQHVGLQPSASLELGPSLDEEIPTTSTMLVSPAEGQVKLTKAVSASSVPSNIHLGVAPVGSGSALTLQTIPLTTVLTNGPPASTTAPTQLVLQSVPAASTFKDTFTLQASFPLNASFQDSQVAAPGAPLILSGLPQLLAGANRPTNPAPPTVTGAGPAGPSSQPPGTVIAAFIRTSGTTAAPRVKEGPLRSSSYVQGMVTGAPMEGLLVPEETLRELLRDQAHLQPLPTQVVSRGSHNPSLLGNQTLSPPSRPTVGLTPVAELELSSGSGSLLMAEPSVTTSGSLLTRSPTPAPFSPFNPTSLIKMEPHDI
# Chain of ELF1 (P32519 whole entry): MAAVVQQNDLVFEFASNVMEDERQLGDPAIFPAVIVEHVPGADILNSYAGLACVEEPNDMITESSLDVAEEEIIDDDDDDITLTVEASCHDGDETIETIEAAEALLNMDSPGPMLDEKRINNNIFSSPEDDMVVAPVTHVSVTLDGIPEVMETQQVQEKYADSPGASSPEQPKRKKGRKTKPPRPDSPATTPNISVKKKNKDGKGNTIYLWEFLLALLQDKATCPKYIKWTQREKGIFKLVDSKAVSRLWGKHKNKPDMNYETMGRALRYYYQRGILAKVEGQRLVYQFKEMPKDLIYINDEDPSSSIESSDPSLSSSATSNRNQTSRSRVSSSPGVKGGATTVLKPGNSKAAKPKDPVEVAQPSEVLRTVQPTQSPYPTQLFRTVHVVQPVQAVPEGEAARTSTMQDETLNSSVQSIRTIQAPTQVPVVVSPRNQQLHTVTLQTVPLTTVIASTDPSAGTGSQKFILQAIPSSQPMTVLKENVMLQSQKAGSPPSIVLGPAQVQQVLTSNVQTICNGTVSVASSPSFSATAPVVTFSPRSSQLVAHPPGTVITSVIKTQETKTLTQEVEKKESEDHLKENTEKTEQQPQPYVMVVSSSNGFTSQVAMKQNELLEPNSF
# Chain of ETV1 (P50549 whole entry): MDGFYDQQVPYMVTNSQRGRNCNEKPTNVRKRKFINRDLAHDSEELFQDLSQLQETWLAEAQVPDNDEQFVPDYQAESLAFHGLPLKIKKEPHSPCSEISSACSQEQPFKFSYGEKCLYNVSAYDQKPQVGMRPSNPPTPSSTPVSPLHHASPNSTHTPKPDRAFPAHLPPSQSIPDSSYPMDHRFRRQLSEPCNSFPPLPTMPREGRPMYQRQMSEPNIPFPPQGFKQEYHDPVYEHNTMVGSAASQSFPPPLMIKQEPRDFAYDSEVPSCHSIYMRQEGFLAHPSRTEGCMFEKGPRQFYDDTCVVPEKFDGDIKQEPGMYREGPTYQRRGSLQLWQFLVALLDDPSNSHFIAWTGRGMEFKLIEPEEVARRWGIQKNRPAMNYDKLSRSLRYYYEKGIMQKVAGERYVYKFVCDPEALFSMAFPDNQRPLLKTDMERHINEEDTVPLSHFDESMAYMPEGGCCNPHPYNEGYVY
sequence,measurement,setting,value
GACTTT,binding signal,FLI1,"1.04 fold enrichment (6-mer frequency, TF over GST control)"
same,binding signal,ELK1,"1.18 fold enrichment (6-mer frequency, TF over GST control)"
same,binding signal,GABPA,"1.17 fold enrichment (6-mer frequency, TF over GST control)"
same,binding signal,ERG,"1.16 fold enrichment (6-mer frequency, TF over GST control)"
same,binding signal,ELF1,"1.12 fold enrichment (6-mer frequency, TF over GST control)"
same,binding signal,EHF,"1.07 fold enrichment (6-mer frequency, TF over GST control)"
same,binding signal,SPI1,"1.23 fold enrichment (6-mer frequency, TF over GST control)"
same,binding signal,SPIB,"1.12 fold enrichment (6-mer frequency, TF over GST control)"
same,binding signal,ELK3,"1.12 fold enrichment (6-mer frequency, TF over GST control)"
same,binding signal,FEV,"1.14 fold enrichment (6-mer frequency, TF over GST control)"
same,binding signal,ETV5,"1.22 fold enrichment (6-mer frequency, TF over GST control)"
same,binding signal,HSF1,"1.4 fold enrichment (6-mer frequency, TF over GST control)"
same,binding signal,SPIC,"1.21 fold enrichment (6-mer frequency, TF over GST control)"
same,binding signal,ELF4,"1.22 fold enrichment (6-mer frequency, TF over GST control)"
same,binding signal,ELK4,"1.17 fold enrichment (6-mer frequency, TF over GST control)"
same,binding signal,ETV2,"1.1 fold enrichment (6-mer frequency, TF over GST control)"
same,binding signal,ELF3,"1.1 fold enrichment (6-mer frequency, TF over GST control)"
same,binding signal,CRX,"1.37 fold enrichment (6-mer frequency, TF over GST control)"
same,binding signal,ETV1,"1.24 fold enrichment (6-mer frequency, TF over GST control)"
